# Shown are actives, neighbours in structure and some others; about 2.6% of the full set was active somewhere.
# KCNH2 WT inh: KCNH2 (human, wildtype) channel inhibition; Q12809; U2OS, BacMam KCNH2, thallium flux FluxOr; active compounds read low; activity change, % at 1.84 µM; actives 0.37% (n = 340,000);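 active = maximum activity change below -70%; inconclusive = maximum activity change between -70% and -50%; inactive = maximum activity change above -50%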; note: % is set by controls: 0 for no effect and ±100 for the full control effect
#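 U2OS cells transduced with wild-type KCNH2 virus are loaded with FluxOr dye for 45 min, and thallium flux is measured in kinetic reads before and after stimulation buffer. Rate constants are normalized to DMSO controls.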
# TRPV1 agonist: activates the human vanilloid receptor TRPV1 | TRPV1-expressing cells, Fluo-8 calcium influx, agonist mode | actives 0.19% (n = 320,000) | Q8NER1 | AID 540275 | activation, % at 8.33 µM; in the data active = activation above about 80%; inconclusive = between about 30% and that limit; note: 0% is about no effect
#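 Cells expressing TRPV1 were dye-loaded with Fluo-8 and read kinetically: 10 s baseline, 3 min after compound (agonist portion), then 2 min after EC20 capsaicin (allosteric enhancer portion). Calcium-bound dye fluorescence at 480/520 nm.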
# ClpP mod: qHTS Assay for Activators of ClpP | purified B. subtilis ClpP, FRET peptide cleavage, 20 min | Potency, µM (highest dose often 57.5 µM), for the others: at the highest dose activity change, negative = active | actives 1.9% (n = 340,000) | AID 651965, 2013; active = well fitted falling curve with a large enough effect; inconclusive = small, poorly fitted or top-dose-only effect; inactive = no such curve, though single readings can be large or run the other way; note: potency is the fitted concentration of half-maximal effect; the source files actives as falling curves though it sought activators and does not explain the sign; nearly all actives have a fitted effect of over 65% in size
#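 Purified B. subtilis ClpP, 10 microg/mL final in Tris/HCl pH8 with KCl, BSA, glycerol and Tween-20, cleaved an Abz/nitrotyrosine-quenched decapeptide. Fluorescence (ex 320, em 430) was read at 0 and 20 min at room temperature. Delta was normalized to 5.8 microM ADEP and DMSO/no-enzyme controls.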
# KCNH2 3.1 block: blocks the human KCNH2 3.1 channel isoform | U2OS KCNH2 3.1, thallium flux FluxOr; active compounds read low | activity change, % (tested at about 1.8 µM) | actives 0.95% (n = 340,000);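 active = maximum activity change below -70%; inconclusive = maximum activity change from -70% to -50%; inactive = maximum activity change above -50%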;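 note: thallium influx rate constant from kinetic fluorescence after stimulation buffer; % is set by controls: 0 for no effect and ±100 for the full control effect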
#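 Thallium flux read-out: FluxOr dye with Red40 quencher in HBSS/HEPES, 45 min at RT. Rate constants from kinetic reads were normalized to positive and negative DMSO controls. Cells: U2OS virally expressing the 3.1 isoform.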
# p53 reactivation: re-activators of mutant p53 | H1299 p53-A138V BP100-luciferase reporter, luminescence, 24 h | Potency, µM (titrated, usually from 92.2 µM), without a hit: top-dose activity change, positive = activation, usual class: activators | actives 0.063% (n = 320,000) | AID 504706; active = well fitted activation curve with a large enough effect; inconclusive = small, poorly fitted or top-dose-only effect; inactive = no such curve, though single readings can be large or run the other way; note: potency is the fitted concentration of half-maximal effect; % of control where 0% means no effect; nearly all actives have a fitted effect of over 45% in size
#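 p53-null H1299 cells stably carrying temperature-sensitive p53-A138V and a BP100-luciferase reporter were pinned with compounds (4-point, 1:5 series) and held 24 hrs at 37 deg C. Luminescence was read 10 min after detection reagent.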
# TRPV1 potentiator: potentiators of human vanilloid receptor 1 (TRPV1). potentiation, % at 8.33 µM. actives 0.02% (n = 320,000). Q8NER1. TRPV1-expressing cells, Fluo-8 calcium influx, capsaicin EC20 potentiation. AID 540277; in the data active = potentiation above about 80%; inconclusive = between about 30% and that limit; note: 0% is about no effect
#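 Fluo-8 calcium influx in TRPV1-expressing cells, kinetic read (ex 480/em 520 nm). Compound added and read 3 min for agonist activity, followed by capsaicin at EC20 final and 2 min further read for enhancement.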
# Active calls of the source: *; i = inactive; ? = inconclusive; . = no result given.
SMILES,KCNH2 WT inh,TRPV1 agonist,ClpP mod,KCNH2 3.1 block,p53 reactivation,TRPV1 potentiator
O=C(OCC#CCSc1nnc(-c2cccc3ccccc23)o1)c1ccco1,12,?,28µM*,-10,2%,-9
CC(C)CC(=O)Nc1ccc(C(=O)NN2C(=O)c3ccccc3C2=O)cc1,4,1,32µM*,3,-1%,1
CCOC(=O)c1[nH]c2cc(OC)c(OC)cc2c1NC(=O)C(C)N1CCN(Cc2ccccc2)CC1 (stereo not drawn),26,-3,32µM*,6,-8%,-7
COC(=O)C[C@@H]1C=C[C@H](NC(=O)c2ccccc2)[C@@H](CO)O1,.,.,-1%,.,.,.
Cc1[nH]nc2c1C1(CCN(Cc3ccccc3)CC1)C(C#N)=C(N)O2,8,-2,-17%,9,32%,-17
COc1cc(CN2CCc3ccc(NC(=O)CCc4ccccc4OC)cc3C2)ccc1O,23,16,0%,-22,0%,-13
O=C(CN1C(=O)NC2(CCCC2)C1=O)NCCN1C(=O)S/C(=C\c2ccccc2F)C1=O,-8,-14,32µM*,0,0%,?
CC1CCN(CCCCOc2ccccc2-c2ccccc2)CC1,-71*,10,-5%,-80*,1%,-6
CCC1(C)Cc2ccccc2-c2nc(NCCCO)n(-c3ccccc3)c(=O)c21 (stereo not drawn),-7,25,3.5µM*,-9,-5%,-9
CC(=O)NCCn1ccc2ccccc21,0,0,28µM*,-17,-13%,0
CCCNC(=S)N1CCN(C)CC1,2,1,7.1µM*,15,-4%,1
O=c1c2[nH]c3ccccc3c2ncn1CCN1CCCCC1,3,7,25µM*,14,6%,0
COc1cc2c(cc1NC(=O)c1cc(-c3cccnc3)nc3ccc(C)cc13)oc1ccccc12,-8,-2,20µM*,-9,-1%,-6
Cc1ccc(NC(=O)CSc2nc(C3CCCC3)nc3c2c(=O)n(C)c(=O)n3C)c(C)c1,.,.,-2%,.,.,.
CCc1cc2c(=O)c(-c3cnn(-c4ccccc4)c3)c(C)oc2c(CN2CCCCC2)c1O,-2,9,28µM*,-7,4%,-12
N#Cc1cc2c(ccc3ccccc32)oc1=O,-2,-12,.,33,-1%,-8
Cc1cc(C)n2nc(SCC(=O)Nc3cc(Cl)ccc3C)nc2n1,.,.,-5%,.,.,.
O=C1c2ccccc2C(c2nnnn2-c2ccc3ccccc3c2)N1C1CC1 (stereo not drawn),.,.,-2%,.,.,.
CCn1cc(C(=O)O)c(=O)c2cc(S(=O)(=O)N3CCCCCC3)ccc21,-8,-8,-4%,7,-5%,1
FC(F)(F)c1cc(-c2ccccc2)nc(NC2CCCC2)n1,19,19,32µM*,-1,7%,-20
C=CCNc1nc(NCCOc2ccccc2Cl)c2sc(-c3ccccc3)cc2n1,.,.,28µM*,.,.,.
CCCS(=O)(=O)NC(=O)C1(C)CCN(C(=O)c2ccccc2C(F)(F)F)C1 (stereo not drawn),.,.,-1%,.,.,.
CCOc1ccc(S(=O)(=O)NCc2ccc(F)cc2)c2cccnc12,2,7,25µM*,-15,-6%,-5
c1ccc(-c2ncnc3ccccc23)cc1,14,.,-2%,-13,.,.
c1ccc2[nH]c(NCCCN3CCOCC3)nc2c1,0,-1,1%,-4,6%,14
SMILES,KCNH2 WT inh,TRPV1 agonist,ClpP mod,KCNH2 3.1 block,p53 reactivation,TRPV1 potentiator
O=C(COC(=O)c1ccccc1NCCO)NCCc1ccccc1,-26,-1,14µM*,-1,18%,4
Cc1ccc(S(=O)(=O)c2c(N)n(-c3ccccc3)c3nc4ccccc4nc23)cc1,-7,9,.,-4,-13%,15
CC(=O)Nc1ccc(NC(=O)C(C)OC(=O)c2cccc(S(=O)(=O)N3CCCCCC3)c2)cc1 (stereo not drawn),-1,4,1%,-3,2%,-9
Cc1cc(N2CCOCC2)nc2ccc(NC(=O)CCC(=O)N3CCC(C)CC3)cc12,1,-2,28µM*,-3,15%,-4
CCOC(=O)c1ccc(NC(=O)/C=C/c2cccs2)cc1,-11,84*,.,-14,0%,2
CCOC(=O)c1nnn(C(CC)C(=O)Nc2ccc(F)cc2)c1C(=O)OCC (stereo not drawn),.,.,1%,.,.,.
COCCn1c(N)c(C(=O)NCc2cccs2)c2nc3ccccc3nc21,2,25,32µM*,7,-1%,-11
CN(Cc1ccc2c(c1)CCCN2C)C(=O)[C@H]1O[C@@H](n2cnc3c(N)ncnc32)[C@H](O)[C@@H]1O,.,.,-3%,.,.,.
Cc1ccc(N2C(=O)C(CN3CCCCC3)C2c2ccccc2)cc1 (stereo not drawn),25,10,16µM*,-14,7%,-13
O=C(COC(=O)c1ccccc1Cl)NC(=O)NCc1ccccc1,-139*,14,1%,-226*,9%,-9
CCC(Sc1ncccc1C(=O)Oc1cccc([N+](=O)[O-])c1)C(=O)Nc1ccccc1OC (stereo not drawn),-15,0,35µM*,-48,20%,6
COc1ccc(CCNC(=O)c2cc3c(s2)-c2c(C)cccc2OC3)c(OC)c1,.,.,5%,.,.,.
CN1OC[C@@H]2CN(Cc3ccccc3)[C@H](c3ccc(-n4ccnc4)cc3)C[C@@H]21,.,.,-3%,.,.,.
CCCCN(CC)CCCn1cnc2c([nH]c3ccc(Cl)cc32)c1=O,.,.,-14%,.,.,.
COc1cc(-c2ccno2)ccc1S(=O)(=O)N1CCN(c2ccccc2)CC1,.,.,-1%,.,.,.
CCc1ccc(NC(=O)COC(=O)/C(=C/c2ccccc2OC)c2ccccc2)cc1,10,10,-7%,-24,10%,-2
CCCc1cc2c(c(NC(C)=O)n1)c(=O)oc1ccccc12,5,2,32µM*,9,-10%,-2
O=C(CCn1c(=O)c2sccc2n(Cc2cccc(F)c2)c1=O)NCc1ccc2c(c1)OCO2,.,.,0%,.,.,.

# High-throughput results (PubChem)
